Test results: the supplement of paper PMC10849652
Targets with a hit are over-represented here; the source holds about 8,800 in all. About 0.5% of all pairs of compound and target were hits.

Columns and labels:
Assay in all cases: log2 fold change, soluble protein after heating vs DMSO (PISA); higher = thermal stabilisation; K562 lysate, 10 uM; active = over 0.2 and 3.5 SD of the protein, either way, in both replicates (recomputed)
nilotinib = compound: Cc1cn(-c2cc(NC(=O)c3ccc(C)c(Nc4nccc(-c5cccnc5)n4)c3)cc(C(F)(F)F)c2)cn1 [nilotinib]
Procedure, shortened: (§1)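 Following dounce homogenisation of K562 pellets in PBS pH 7.4 with 1 mM MgCl2, crude extract at 1 mg/mL protein was incubated for 30 min with 10 μM compound. Aliquots were then heated for 3 min over 48°C-58°C and pooled, NP-40 was added to 0.5% at 4°C, and soluble protein was recovered as the supernatant at 21,000xg for 90 min. Channel-sum-equalised TMTpro 16plex LC-MS/MS quantified this protein. Each value, from duplicates, is a log-two fold change in thermal stability relative to solvent controls.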

[1] = compound: Cc1nc(Nc2n[nH]c3c2CN(C(=O)N[C@H](CN(C)C)c2ccccc2)C3(C)C)c2sccc2n1
Procedure, shortened: as §1

dasatinib = compound: Cc1nc(Nc2ncc(C(=O)Nc3c(C)cccc3Cl)s2)cc(N2CCN(CCO)CC2)n1 [dasatinib]
Procedure, shortened: as §1

[2] = compound: Cc1ncc(-c2ccnc(Nc3ccc(S(C)(=O)=O)cc3)n2)n1C(C)C
Procedure, shortened: as §1

[3] = compound: Cn1cc(-c2ccc3c(c2)CCN3C(=O)Cc2cccc(C(F)(F)F)c2)c2c(N)ncnc21
Procedure, shortened: as §1

quisinostat = compound: Cn1cc(CNCC2CCN(c3ncc(C(=O)NO)cn3)CC2)c2ccccc21 [quisinostat]
Procedure, shortened: as §1

tipifarnib = compound: Cn1cncc1[C@@](N)(c1ccc(Cl)cc1)c1ccc2c(c1)c(-c1cccc(Cl)c1)cc(=O)n2C [tipifarnib]
Procedure, shortened: as §1

[4] = compound: NC(=O)Nc1cc(-c2cccc(F)c2)sc1C(=O)N[C@H]1CCCNC1
Procedure, shortened: as §1

[5] = compound: NC(=O)c1cnc(N[C@@H]2CCCC[C@@H]2N)nc1Nc1cccc(-n2nccn2)c1
Procedure, shortened: as §1

[6] = compound: NC1(c2ccc(-c3nc4ccn5c(=O)[nH]nc5c4cc3-c3ccccc3)cc2)CCC1
Procedure, shortened: as §1

[7] = compound: NCC(=O)Nc1ccc(-n2nc(C(F)(F)F)cc2-c2ccc3c(ccc4ccccc43)c2)cc1
Procedure, shortened: as §1

vorinostat = compound: O=C(CCCCCCC(=O)Nc1ccccc1)NO [vorinostat]
Procedure, shortened: as §1

silmitasertib = compound: O=C(O)c1ccc2c(c1)nc(Nc1cccc(Cl)c1)c1ccncc12 [silmitasertib]
Procedure, shortened: as §1

[8] = compound: O=C1NC(=O)C(c2cnc3ccccn23)=C1c1cn2c3c(cc(F)cc13)CN(C(=O)N1CCCCC1)CC2
Procedure, shortened: as §1

entospletinib = compound: c1cn2cc(-c3ccc4cn[nH]c4c3)nc(Nc3ccc(N4CCOCC4)cc3)c2n1 [entospletinib]
Procedure, shortened: as §1

Measured: log2 fold change

MAT2B (UniProt Q9NZL9)
inactive: nilotinib 0.002 | [1] -0.014 | dasatinib -0.023 | [2] -0.024 | [3] -0.007 | quisinostat 0.021 | tipifarnib 0.02 | [4] -0.005 | [5] 0.04 | [6] 0.009 | [7] 0.019 | vorinostat 0.103 | silmitasertib 0.005 | [8] 0.021 | entospletinib 0.024

MAP1S (UniProt Q66K74)
inactive: nilotinib 0.007 | [1] -0.022 | dasatinib -0.007 | [2] -0.009 | [3] 0.009 | quisinostat -0.006 | tipifarnib 0.02 | [4] 0.026 | [5] 0 | [6] 0 | [7] 0.006 | silmitasertib -0.004 | [8] -0.025 | entospletinib 0.01
active: vorinostat -0.242

MAPK14 (UniProt Q16539)
inactive: nilotinib 0.563 | [1] 0.038 | [2] 0.069 | [3] -0.029 | quisinostat -0.025 | tipifarnib -0.137 | [4] -0.012 | [5] -0.005 | [6] -0.042 | [7] -0.007 | vorinostat -0.294 | silmitasertib 0.279 | [8] 0.015 | entospletinib -0.005
active: dasatinib 0.984

KIF4A (UniProt O95239)
active: vorinostat -0.445
inactive: nilotinib -0.02 | [1] 0.029 | dasatinib -0.011 | [2] 0.014 | [3] 0.037 | quisinostat -0.104 | tipifarnib 0.017 | [4] 0.042 | [5] -0.014 | [6] 0.014 | [7] -0.017 | silmitasertib 0.017 | [8] 0.013 | entospletinib 0.001

MRPL12 (UniProt P52815)
inactive: nilotinib 0.032 | [1] -0.01 | dasatinib 0.034 | [2] 0.099 | [3] -0.013 | quisinostat 0.084 | tipifarnib 0.031 | [4] -0.023 | [5] -0.022 | [6] -0.006 | [7] -0.07 | vorinostat 0.116 | silmitasertib -0.023 | [8] 0 | entospletinib -0.152

MAP2K2 (UniProt P36507)
Sequence of UniProt P36507 (P36507 whole entry, looked up): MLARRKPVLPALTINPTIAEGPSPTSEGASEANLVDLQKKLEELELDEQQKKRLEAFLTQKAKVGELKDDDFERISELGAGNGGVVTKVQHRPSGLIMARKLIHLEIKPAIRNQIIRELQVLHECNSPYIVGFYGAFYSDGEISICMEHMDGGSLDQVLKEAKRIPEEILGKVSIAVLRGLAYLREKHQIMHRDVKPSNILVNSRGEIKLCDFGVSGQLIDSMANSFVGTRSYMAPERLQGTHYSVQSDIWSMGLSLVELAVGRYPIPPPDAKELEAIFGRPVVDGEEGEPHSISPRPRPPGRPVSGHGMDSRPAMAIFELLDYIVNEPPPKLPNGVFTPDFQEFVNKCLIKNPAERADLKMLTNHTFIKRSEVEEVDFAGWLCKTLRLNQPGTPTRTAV
active: dasatinib 0.445 | [4] 0.495
inactive: nilotinib -0.03 | [1] 0.205 | [2] 0.065 | [3] -0.031 | quisinostat 0 | tipifarnib -0.006 | [5] 0.033 | [6] -0.002 | [7] -0.031 | vorinostat -0.088 | silmitasertib 0.099 | [8] 0.032 | entospletinib 0.04

MRPL10 isoform 2 (UniProt Q7Z7H8)
inactive: nilotinib 0.009 | [1] 0.016 | dasatinib -0.019 | [2] 0.025 | [3] 0.054 | quisinostat -0.22 | tipifarnib -0.017 | [4] 0.015 | [5] 0.024 | [6] -0.011 | [7] 0.005 | vorinostat 0.035 | silmitasertib -0.027 | [8] -0.027 | entospletinib -0.027

LRRC40 (UniProt Q9H9A6)
active: vorinostat -0.315
inactive: nilotinib -0.008 | [1] -0.01 | dasatinib -0.012 | [2] -0.035 | [3] 0.017 | quisinostat 0.032 | tipifarnib -0.032 | [4] 0.004 | [5] 0.004 | [6] 0.029 | [7] -0.005 | silmitasertib 0.027 | [8] -0.043 | entospletinib 0.02

KIFC1 (UniProt Q9BW19)
Sequence of UniProt Q9BW19 (Q9BW19 whole entry, looked up): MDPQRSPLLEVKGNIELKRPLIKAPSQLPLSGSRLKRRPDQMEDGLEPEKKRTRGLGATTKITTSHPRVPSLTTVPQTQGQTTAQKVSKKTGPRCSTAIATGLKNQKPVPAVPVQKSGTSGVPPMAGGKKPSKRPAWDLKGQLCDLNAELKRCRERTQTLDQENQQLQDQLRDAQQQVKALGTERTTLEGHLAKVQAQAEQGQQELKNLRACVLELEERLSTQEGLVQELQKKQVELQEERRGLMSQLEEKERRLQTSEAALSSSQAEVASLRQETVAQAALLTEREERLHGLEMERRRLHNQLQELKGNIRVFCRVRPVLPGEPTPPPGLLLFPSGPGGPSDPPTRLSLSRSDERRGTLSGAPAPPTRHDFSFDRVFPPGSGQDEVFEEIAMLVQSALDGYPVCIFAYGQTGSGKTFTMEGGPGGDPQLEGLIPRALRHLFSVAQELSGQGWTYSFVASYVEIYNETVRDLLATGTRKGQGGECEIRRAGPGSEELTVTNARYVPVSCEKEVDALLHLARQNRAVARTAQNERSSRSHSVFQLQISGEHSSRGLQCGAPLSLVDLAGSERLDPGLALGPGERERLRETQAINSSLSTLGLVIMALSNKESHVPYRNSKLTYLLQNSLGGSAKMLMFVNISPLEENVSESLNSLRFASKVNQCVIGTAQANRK
inactive: nilotinib -0.008 | [1] 0.003 | dasatinib -0.031 | [2] -0.002 | [3] 0.034 | quisinostat -0.055 | tipifarnib 0.006 | [4] 0.001 | [5] -0.024 | [6] -0.025 | [7] 0.02 | silmitasertib 0.03 | [8] -0.04 | entospletinib -0.002
active: vorinostat -0.898

LAS1L (UniProt Q9Y4W2)
inactive: nilotinib -0.019 | [1] 0.008 | dasatinib 0.025 | [2] 0.029 | [3] -0.019 | quisinostat -0.083 | tipifarnib -0.013 | [4] 0.033 | [5] 0.044 | [6] -0.024 | [7] -0.008 | silmitasertib 0.01 | [8] -0.018 | entospletinib -0.075
active: vorinostat -0.397

MAP2K1 (UniProt Q02750)
active: dasatinib 0.296 | [4] 0.4
inactive: nilotinib -0.02 | [1] 0.107 | [2] 0.057 | [3] -0.057 | quisinostat -0.064 | tipifarnib -0.037 | [5] 0.033 | [6] -0.02 | [7] -0.005 | vorinostat -0.116 | silmitasertib 0.108 | [8] 0.006 | entospletinib 0.03

KIF3C (UniProt O14782)
inactive: nilotinib -0.038 | [1] -0.117 | dasatinib 0.026 | [2] 0.191 | [3] 0.062 | quisinostat -0.204 | tipifarnib -0.187 | [4] 0.043 | [5] -0.194 | [6] 0.145 | vorinostat -0.352 | silmitasertib 0.249 | [8] 0.074 | entospletinib 0.032
active: [7] 1.17

MRPL35 (UniProt Q9NZE8)
inactive: nilotinib 0.05 | [1] -0.027 | dasatinib 0.062 | [2] 0.049 | [3] -0.028 | quisinostat 0.004 | tipifarnib -0.037 | [4] -0.034 | [5] -0.007 | [6] 0.056 | [7] -0.229 | vorinostat -0.159 | silmitasertib 0.04 | [8] 0.013

KPNA4 (UniProt O00629)
inactive: nilotinib -0.013 | [1] 0.006 | dasatinib 0.063 | [2] 0.018 | [3] 0.003 | quisinostat -0.088 | tipifarnib -0.033 | [4] -0.012 | [5] 0 | [6] -0.058 | [7] 0.006 | vorinostat 0.047 | silmitasertib 0.024 | [8] 0.02 | entospletinib 0.021

LTN1 isoform 3 (UniProt O94822)
Sequence of UniProt O94822 (O94822 whole entry, looked up): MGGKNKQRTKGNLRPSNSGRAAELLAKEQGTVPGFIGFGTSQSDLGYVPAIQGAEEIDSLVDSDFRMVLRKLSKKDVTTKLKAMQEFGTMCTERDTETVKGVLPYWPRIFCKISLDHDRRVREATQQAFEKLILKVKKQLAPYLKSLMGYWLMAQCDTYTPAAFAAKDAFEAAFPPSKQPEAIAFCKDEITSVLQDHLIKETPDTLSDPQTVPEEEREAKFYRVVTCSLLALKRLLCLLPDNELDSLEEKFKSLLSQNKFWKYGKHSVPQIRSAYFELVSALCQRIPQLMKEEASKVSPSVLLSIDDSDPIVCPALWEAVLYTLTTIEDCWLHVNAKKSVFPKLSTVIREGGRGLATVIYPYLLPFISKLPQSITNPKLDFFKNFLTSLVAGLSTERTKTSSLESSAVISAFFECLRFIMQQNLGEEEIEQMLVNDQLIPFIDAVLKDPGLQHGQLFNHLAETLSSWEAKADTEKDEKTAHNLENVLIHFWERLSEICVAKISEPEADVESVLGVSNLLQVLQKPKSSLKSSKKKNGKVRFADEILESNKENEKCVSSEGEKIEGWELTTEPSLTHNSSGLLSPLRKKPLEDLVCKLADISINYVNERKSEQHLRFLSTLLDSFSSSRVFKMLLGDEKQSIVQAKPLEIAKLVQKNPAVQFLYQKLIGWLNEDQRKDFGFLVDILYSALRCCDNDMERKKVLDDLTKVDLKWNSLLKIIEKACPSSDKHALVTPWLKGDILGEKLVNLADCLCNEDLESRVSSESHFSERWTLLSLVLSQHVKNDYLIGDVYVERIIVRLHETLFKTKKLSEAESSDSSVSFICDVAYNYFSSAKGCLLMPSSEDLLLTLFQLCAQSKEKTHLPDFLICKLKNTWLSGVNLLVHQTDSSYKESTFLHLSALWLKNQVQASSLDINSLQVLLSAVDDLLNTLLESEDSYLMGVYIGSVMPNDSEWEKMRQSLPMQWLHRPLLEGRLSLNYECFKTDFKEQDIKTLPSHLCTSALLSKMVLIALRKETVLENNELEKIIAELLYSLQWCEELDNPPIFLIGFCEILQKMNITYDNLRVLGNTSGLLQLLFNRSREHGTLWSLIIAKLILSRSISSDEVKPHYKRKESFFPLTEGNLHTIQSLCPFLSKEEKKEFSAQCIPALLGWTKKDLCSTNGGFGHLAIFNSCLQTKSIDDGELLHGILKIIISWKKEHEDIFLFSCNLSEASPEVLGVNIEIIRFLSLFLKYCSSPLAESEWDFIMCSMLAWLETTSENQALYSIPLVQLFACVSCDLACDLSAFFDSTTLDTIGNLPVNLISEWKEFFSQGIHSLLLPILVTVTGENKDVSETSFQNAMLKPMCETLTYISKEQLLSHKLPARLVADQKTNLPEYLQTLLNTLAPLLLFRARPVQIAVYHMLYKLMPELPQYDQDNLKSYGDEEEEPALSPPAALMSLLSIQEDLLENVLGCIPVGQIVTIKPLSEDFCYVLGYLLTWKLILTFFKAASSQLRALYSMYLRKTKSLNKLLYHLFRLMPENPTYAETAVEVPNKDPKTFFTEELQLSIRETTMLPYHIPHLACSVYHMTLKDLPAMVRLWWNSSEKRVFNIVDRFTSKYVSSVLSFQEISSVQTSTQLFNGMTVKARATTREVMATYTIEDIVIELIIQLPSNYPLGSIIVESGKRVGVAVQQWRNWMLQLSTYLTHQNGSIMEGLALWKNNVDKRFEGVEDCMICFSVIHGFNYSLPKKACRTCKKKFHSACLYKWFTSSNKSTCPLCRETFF
inactive: nilotinib 0.006 | [1] -0.007 | dasatinib -0.086 | [2] -0.009 | [3] 0.014 | quisinostat -0.023 | tipifarnib -0.002 | [4] 0.044 | [5] -0.016 | [6] -0.027 | [7] 0.057 | silmitasertib 0.04 | [8] 0.028 | entospletinib 0.034
active: vorinostat -0.58

LAGE3 (UniProt Q14657)
Sequence of UniProt Q14657 (Q14657 whole entry, looked up): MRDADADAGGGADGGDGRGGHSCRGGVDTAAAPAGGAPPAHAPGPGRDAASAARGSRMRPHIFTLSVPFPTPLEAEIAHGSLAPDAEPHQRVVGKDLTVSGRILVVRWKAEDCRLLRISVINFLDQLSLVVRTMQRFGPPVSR
inactive: nilotinib -0.065 | [1] 0.186 | dasatinib 0.006 | [2] -0.055 | [3] 0.021 | quisinostat -0.03 | tipifarnib 0.1 | [4] 0.013 | [5] 0.017 | [6] 0.084 | [7] 0.045 | vorinostat -0.085 | silmitasertib -0.016 | [8] -0.041 | entospletinib -0.043

MED16 (UniProt Q9Y2X0)
Sequence of UniProt Q9Y2X0 (Q9Y2X0 whole entry, looked up): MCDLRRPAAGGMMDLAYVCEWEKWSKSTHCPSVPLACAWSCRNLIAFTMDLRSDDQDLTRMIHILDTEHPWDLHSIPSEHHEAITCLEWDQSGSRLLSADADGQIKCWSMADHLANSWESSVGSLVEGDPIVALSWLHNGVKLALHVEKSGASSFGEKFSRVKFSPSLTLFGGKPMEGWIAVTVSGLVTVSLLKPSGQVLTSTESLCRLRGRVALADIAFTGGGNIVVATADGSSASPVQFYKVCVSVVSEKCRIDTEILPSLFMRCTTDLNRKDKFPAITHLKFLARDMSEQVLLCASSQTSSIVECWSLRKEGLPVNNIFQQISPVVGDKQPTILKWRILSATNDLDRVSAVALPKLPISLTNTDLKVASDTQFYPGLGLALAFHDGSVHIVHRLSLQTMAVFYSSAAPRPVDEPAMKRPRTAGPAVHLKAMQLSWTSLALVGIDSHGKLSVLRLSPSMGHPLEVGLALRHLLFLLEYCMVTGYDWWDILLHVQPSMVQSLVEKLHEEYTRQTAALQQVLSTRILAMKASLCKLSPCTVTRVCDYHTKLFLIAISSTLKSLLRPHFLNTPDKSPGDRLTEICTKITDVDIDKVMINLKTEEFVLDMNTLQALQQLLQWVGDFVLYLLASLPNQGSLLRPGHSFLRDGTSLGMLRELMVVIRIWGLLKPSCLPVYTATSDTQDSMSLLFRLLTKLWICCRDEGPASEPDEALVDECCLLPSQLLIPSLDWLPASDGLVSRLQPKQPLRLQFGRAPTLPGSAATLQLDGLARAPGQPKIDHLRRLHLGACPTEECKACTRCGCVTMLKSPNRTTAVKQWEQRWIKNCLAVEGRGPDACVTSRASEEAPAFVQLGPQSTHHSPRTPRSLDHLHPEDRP
inactive: nilotinib -0.019 | [1] 0.01 | dasatinib -0.026 | [2] 0.023 | [3] -0.016 | quisinostat -0.01 | tipifarnib 0.008 | [4] -0.013 | [5] 0.023 | [6] -0.047 | [7] -0.005 | silmitasertib 0.052 | [8] -0.022 | entospletinib 0.016
active: vorinostat -0.354

L3HYPDH (UniProt Q96EM0)
Sequence of UniProt Q96EM0 (Q96EM0 whole entry, looked up): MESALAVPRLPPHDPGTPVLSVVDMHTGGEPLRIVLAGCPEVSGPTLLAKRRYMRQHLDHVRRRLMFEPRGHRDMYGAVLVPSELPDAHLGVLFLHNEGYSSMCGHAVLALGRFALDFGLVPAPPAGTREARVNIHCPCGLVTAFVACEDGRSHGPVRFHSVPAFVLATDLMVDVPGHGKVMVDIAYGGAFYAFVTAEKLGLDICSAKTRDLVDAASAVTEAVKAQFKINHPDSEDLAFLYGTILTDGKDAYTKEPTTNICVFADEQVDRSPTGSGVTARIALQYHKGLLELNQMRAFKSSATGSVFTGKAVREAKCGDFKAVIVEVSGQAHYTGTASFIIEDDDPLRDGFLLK
inactive: nilotinib 0.019 | [1] 0.015 | dasatinib 0.073 | [2] 0.001 | [3] -0.003 | quisinostat -0.053 | tipifarnib -0.002 | [4] 0.033 | [5] 0.015 | [6] 0.009 | [7] 0.023 | silmitasertib 0 | [8] -0.02 | entospletinib -0.005
active: vorinostat -0.31

LYN (UniProt P07948)
Sequence of UniProt P07948 (P07948 whole entry, looked up): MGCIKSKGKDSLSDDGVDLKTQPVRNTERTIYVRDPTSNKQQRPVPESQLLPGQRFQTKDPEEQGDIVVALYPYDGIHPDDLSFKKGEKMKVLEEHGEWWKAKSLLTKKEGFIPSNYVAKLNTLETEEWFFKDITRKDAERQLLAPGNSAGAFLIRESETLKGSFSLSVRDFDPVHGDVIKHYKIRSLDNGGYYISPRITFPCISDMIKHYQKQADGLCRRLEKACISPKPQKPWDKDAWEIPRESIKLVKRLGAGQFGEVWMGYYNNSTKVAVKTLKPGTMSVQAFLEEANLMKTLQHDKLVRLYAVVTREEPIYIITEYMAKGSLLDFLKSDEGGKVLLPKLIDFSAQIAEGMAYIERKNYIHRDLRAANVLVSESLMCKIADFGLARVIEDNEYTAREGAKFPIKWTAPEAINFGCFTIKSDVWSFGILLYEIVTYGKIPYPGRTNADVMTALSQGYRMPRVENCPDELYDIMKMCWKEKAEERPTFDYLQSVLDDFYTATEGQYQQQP
active: [4] 0.842
inactive: nilotinib 0.158 | [1] 0.218 | dasatinib 0.457 | [2] -0.026 | [3] 0.095 | quisinostat -0.125 | tipifarnib -0.154 | [5] 0.084 | [6] -0.037 | [7] 0.025 | vorinostat -0.305 | silmitasertib -0.058 | [8] -0.108 | entospletinib 0.149

KIF15 (UniProt Q9NS87)
inactive: nilotinib -0.038 | [1] -0.003 | dasatinib -0.03 | [2] 0.052 | [3] 0.044 | quisinostat -0.058 | tipifarnib 0.008 | [4] 0.003 | [5] 0.011 | [6] 0 | [7] 0.017 | vorinostat -0.136 | silmitasertib 0.02 | [8] 0.004 | entospletinib -0.024

MIF4GD isoform 3 (UniProt A9UHW6)
Sequence of UniProt A9UHW6 (A9UHW6 whole entry, looked up): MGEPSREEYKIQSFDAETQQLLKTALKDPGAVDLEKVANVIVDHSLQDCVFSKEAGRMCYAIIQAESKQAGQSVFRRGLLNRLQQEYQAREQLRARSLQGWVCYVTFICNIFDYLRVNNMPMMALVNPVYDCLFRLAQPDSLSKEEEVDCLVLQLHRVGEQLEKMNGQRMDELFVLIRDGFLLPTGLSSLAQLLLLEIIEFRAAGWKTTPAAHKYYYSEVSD
inactive: nilotinib -0.036 | [1] 0.031 | dasatinib 0.056 | [2] -0.015 | [3] 0.039 | quisinostat -0.04 | tipifarnib 0.016 | [4] 0.052 | [5] -0.032 | [6] -0.007 | [7] 0.008 | silmitasertib 0.018 | [8] -0.012 | entospletinib -0.032
active: vorinostat -0.232
